Compound activity as filed in PubChem.
Tgondii IFNg: T. gondii growth inhibition with IFN-gamma, primary screen, cell-based. hit rate 3.8% among 69,000. Toxoplasma gondii growth in IFN-gamma-treated host cells; active compounds read low. AID 1259416, 2018. activity change, negative = inhibition, % (test concentration not listed); in the data active = activity change below about -70%, passing the limit was not always enough;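 also: host cells are HeLa cells infected with Toxoplasma gondii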
* = called active by the depositor; i = inactive; ! = a repeat was not active. The full list was thinned out, with hits kept by preference.

SMILES	Tgondii IFNg
O=c1[nH]n(CCO)c(=O)c2cccnc12	76.8
COc1ccccc1C(=O)N1CCC2(CC1)Nc1ccc(Cl)cc1-n1cccc12	61.9
Cc1ccc2c(c1)C(CC(=O)N1Cc3cnn(CCO)c3C1)C(=O)N2 (centres undefined)	24.7
COc1cc(C)c(CN2CCN(c3cc(N)nc(N)n3)CC2)cc1C	4.4
O=C(N[C@@H]1CCO[C@]2(CCN(Cc3cccc(F)c3)C2)C1)c1ccco1	-9.1
CCOc1ccccc1N(Cc1nc(-c2ccccc2)oc1C)S(=O)(=O)c1cccs1	-60.1
CC(C)[C@H](O)C(=O)N[C@@H](C)C(=O)N[C@H]1C(=O)N(C)CCc2ccccc21	-6.0
Cc1nc2ccccn2c1CN(C)Cc1cnn(-c2ccccc2)c1	-53.2
COc1ccc(C(=O)NCCc2sc(-c3ccc(Cl)cc3)nc2C)c(OC)c1	-69.7
Cc1cc(NC(=O)c2nnn(Cc3nc(-c4cccc(Cl)c4)oc3C)c2C)ccc1Br	67.4
Cc1ccc(CN2CCc3nc(N4CCOCC4)nc(NC(C)C)c3C2)s1	-98.0*
Cc1cccc(NC(=O)CN2CCC3(CC2)N=C(c2ccc(C)c(C)c2)C(=O)N3)c1	-9.9
CC(C)n1nc(CNc2ncccn2)c2c1CN(C(=O)N(C)C)CC2	-75.5*
CCN1C(=O)CCc2cc(NC(=O)CC(C)C)ccc21	5.1
CS(=O)(=O)N1CCn2cc(Cn3cncn3)nc2C1	-66.8
CCCN(CCC)S(=O)(=O)c1ccc(C(=O)O)cc1	16.6
O=c1[nH]nc(C2CCN(C/C=C/c3ccco3)CC2)n1Cc1ccccc1	-0.9
Cc1cc(C)cc(Sc2ccc3nnc(-c4ccccc4)n3n2)c1	-81.7*
CCOC(=O)C1(CC2CC2)CCN(C(C)CCc2c[nH]c3ccccc23)CC1 (centres undefined)	-3.6
O=C1CCC2C(CCN2c2ncc(F)cn2)N1c1cccnc1 (centres undefined)	-1.7
CCn1cc(CN2CCN(C(=O)c3ccnc(N4CCOCC4)c3)CC2)c(C)n1	14.0
Cc1cccc(NC(=O)N2CCc3nc(-c4ccccc4)sc3C2)c1	-6.4
Clc1ccc(C2=NN(c3ccc(Cl)cc3)C(c3ccc(Br)cc3)C2)cc1 (centres undefined)	178.4
COCc1nc(NC2CCCc3cc(OC)ccc32)c2cnn(C)c2n1 (centres undefined)	40.9
OC1c2ccccc2OC2(N3CCCC3)CCCCC12 (centres undefined)	29.9
SMILES	Tgondii IFNg
CN(CCCc1cnn(C)c1)c1nc(-c2cccnc2)nc2c1cnn2C	-15.6
COc1cc(N2CCOc3c(cc(-c4cccs4)cc3OC)C2)ncn1	-24.2
COc1ccc(CN2CCc3nc(N4CCOCC4)nc(NC4CC4)c3C2)cc1	-0.4
Cn1c(CNC(=O)C2CCC2)nc2c1CN(S(=O)(=O)c1ccc(F)cc1)CC2	-16.4
Cc1cc(CN2CC3C[C@@H](O)CN3C[C@@H]2C)c(C)n1-c1ccc2c(c1)OCO2 (some centres undefined)	1.8
Cn1nccc1-c1cc(C(=O)Nc2nc(-c3ccccn3)cs2)c2ccccc2n1	-100.9*
CC(C)CN1C(=O)CCc2cc(NS(=O)(=O)c3ccc(Cl)cc3)ccc21	-80.1*
CCCCC(=O)OCC(=O)[C@]1(O)Cc2c(O)c3c(c(O)c2[C@@H](O[C@H]2C[C@H](NC(=O)C(F)(F)F)[C@H](O)[C@H](C)O2)C1)C(=O)c1c(OC)cccc1C3=O	-73.1*
CCOC(=O)c1sc2sc(C(=O)OCC)c(-c3ccco3)c2c1N	-34.7
CCC(c1ccc(F)cc1)n1cc(C(=O)Nc2nc(-c3ccccn3)cs2)nn1 (centres undefined)	-96.5*
COc1ccc(-c2nnc(-c3nc(NCc4ccc(C)cc4)c4ccccc4n3)o2)cc1	-3.6
CCC(=O)c1cn(S(=O)(=O)c2ccc(C)cc2)c2ccccc12	-101.5*
Cc1csc(CN2C[C@@H]3CCCO[C@H]3[C@H](N3CCCC3=O)C2)n1	-43.2
O=c1[nH]cc(F)c(=O)[nH]1	-96.3*!
CCCC#Cc1ccc2c(c1)O[C@@H](CN(C)Cc1ccccn1)[C@@H](C)CN([C@H](C)CO)S2(=O)=O	-29.5
CC(=O)N1CCOC(Cc2cccc(C(F)(F)F)c2)C1 (centres undefined)	-2.7
CN(C)C(=O)N1CCC(C(=O)N2CCCC(C(=O)c3ccc4c5c(cccc35)CC4)C2)CC1 (centres undefined)	-16.2
O=C(NCCc1ccccn1)Nc1nnc(-c2ccc(F)cc2)s1	-5.1
NC(=O)C1(N2CCCCC2)CCN(c2ncc(S(=O)(=O)c3ccccc3)c(N)n2)CC1	68.8
O=C(c1ccn[nH]1)N1CCC(c2cc3nc(-c4cccs4)cc(C(F)(F)F)n3n2)C1 (centres undefined)	-46.4
COc1cccc(-c2nc3c(s2)CN(C(=O)Nc2ccc(Cl)cc2)CC3)c1	-91.6*
O=C(Cc1ccc(O)cc1)NCCNC(=S)Nc1ccc(Cl)cc1	-96.3*
Clc1cccc(CSc2nc(NCCc3ccccc3)c3ccccc3n2)c1	-42.6
COc1ccc(CN2C(=O)N(CC(C)C)C3(CCN(C4Cc5ccccc5C4)CC3)C2=O)cc1	5.8
CS(=O)(=O)N1CCc2onc(CNc3cccnc3)c2C1	3.9
SMILES	Tgondii IFNg
COc1ccccc1CN(CCCn1ccnc1)Cc1ccc(F)c(F)c1	-42.3
CCc1cn[nH]c1C1CCCN(C(=O)c2nc(C)n3c2C(=O)N(CC)CC3)C1 (centres undefined)	-2.3
CCCCN(CC)C(=O)c1cc(-c2cnc(N3CCOCC3)nc2)cn1C	27.3
CCC(=O)N1CCOCC2(CCC(CN(C)Cc3ccco3)O2)C1 (centres undefined)	-41.0
OCCCn1cnc(-c2ccccc2)c1-c1ccccc1Cn1cccn1	-7.1
CC(=O)Nc1ccccc1NC(=O)CN(C)Cc1nc2ccccc2n1C	-4.7
CNC(=O)c1ccc(-c2cc(NCCO)nc3[nH]ccc23)s1	10.4
CC1CCCN(C(=O)c2nc(-c3cccc(F)c3)n3c2CCCCC3)C1 (centres undefined)	3.1
CC(=O)N1CC[C@@H]2[C@H]1c1cc(-c3ccccc3)ccc1N[C@@H]2CO	40.5
S=C(NCCc1ccccn1)NN1C2CSC1CS2	-84.0*
CCN(CC)S(=O)(=O)c1cccc(C(=O)OCC(=O)c2ccccc2)c1	33.7
Cc1ncc2c(c1-c1noc(C(C)Oc3cccc(Cl)c3)n1)CCNC2 (centres undefined)	-17.0
Cc1ccc(C(=O)NCCc2sc(-c3cccc(C)c3)nc2C)cc1	i
Cc1cccc(N2C(=O)c3cccc4c(N5CCNCC5)ccc(c34)C2=O)c1	0.4
O=C(c1nc2c(s1)CCCC2)N1[C@H]2CCNC[C@@H]1CC2	-0.7
CCOC(=O)c1c(NC(=O)C2CC(=O)OC23CCCCC3)sc2c1CC(C)(C)OC2 (centres undefined)	-96.0*
COc1ccc(Cl)cc1S(=O)(=O)N1CCc2nc(-c3ccccc3)sc2C1	-118.1*
CO[C@@H]1CCN(C(=O)c2cnccn2)[C@H]2CN(Cc3ccco3)C[C@@H]12	7.1
CC(c1ccccc1)n1cnnc1Cc1cccnc1 (centres undefined)	-7.8
CC(Cc1ccc2c(c1)OCO2)CN1CC2C[C@@H](O)CN2C[C@H]1C (some centres undefined)	-86.2*
CC(=O)Nc1cccc(-c2ccc(NCCO)nn2)c1	-6.6
COc1cc2c(cc1OC)C(C)=NC1(CCCCC1)C2	24.1
Cn1nc(-c2ccc(S(N)(=O)=O)s2)cc1C(F)(F)F	23.5
O=C(O)CCCn1cc(NC(=O)COc2ccc3ccccc3c2)cn1	11.9
